Reference: the supplement of paper PMC10849652
Of roughly 7,900 targets only a part is listed; those with a hit were picked by preference. About 0.6% of all pairs of compound and target were hits. Unmarked numbers belong to inactive results.

Key:
Experiment in all cases: log2 fold change, soluble protein after heating vs DMSO (PISA); higher = thermal stabilisation; K562 cells, 10 uM, 30 min; active = over 0.2 and 3.5 SD of the protein, either way, in both replicates (recomputed)
IRAK-1-4 Inhibitor I = compound: C1COCCN1CCN2C3=CC=CC=C3N=C2NC(=O)C4=CC(=CC=C4)[N+](=O)[O-] [IRAK-1-4 Inhibitor I]
Summary of the method: (§1)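 Quantification of soluble protein used TMTpro 16plex LC-MS/MS, with channel sums equalised. Samples were the supernatant after 21,000xg for 90 min of pooled aliquots from K562 cells (2×10^6 cells/mL) treated with 10 μM compound for 30 min, heated for 3 min over 48°C-58°C, and extracted in PBS with 0.5% NP-40 at 4°C. Values, from duplicates, describe thermal stability against control samples on a log2 fold-change scale.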

ibrutinib = compound: C=CC(=O)N1CCC[C@@H](n2nc(-c3ccc(Oc4ccccc4)cc3)c3c(N)ncnc32)C1 [ibrutinib]
Summary of the method: as §1

[1] = compound: CC(=O)c1cnc2ccc(-c3cc(Cl)c(O)c(Cl)c3)nc2c1N[C@H]1CC[C@H](CN(C)C)CC1
Summary of the method: as §1

ralimetinib = compound: CC(C)(C)Cn1c(N)nc2ccc(-c3[nH]c(C(C)(C)C)nc3-c3ccc(F)cc3)nc21 [ralimetinib]
Summary of the method: as §1

[2] = compound: CC(C)(O)CC(=O)NCCn1ccc2ncnc(Nc3ccc(Oc4cccc(C(F)(F)F)c4)c(Cl)c3)c21
Summary of the method: as §1

[3] = compound: CC(C)C1=C2N=C(C=C(N2N=C1)NCC3=CC=CC=C3)NCCCCCCN
Summary of the method: as §1

[4] = compound: CC(C)C[C@@H](C=O)NC(=O)[C@H](CC(C)C)NC(=O)[C@H](CC(C)C)NC(=O)OCc1ccccc1
Summary of the method: as §1

pinometostat = compound: CC(C)N(C[C@H]1O[C@@H](n2cnc3c(N)ncnc32)[C@H](O)[C@@H]1O)[C@H]1C[C@@H](CCc2nc3cc(C(C)(C)C)ccc3[nH]2)C1 [pinometostat]
Summary of the method: as §1

[5] = compound: CC1=C(C(CC(=O)N1)C2=CC=C(C=C2)C(F)(F)F)C(=O)NC3=C(C=C4C(=C3)C=NN4)F
Summary of the method: as §1

[6] = compound: CC1=C(C2=C(C=C1)C(=O)C3=CC=CC=C3N2CCCN)C
Summary of the method: as §1

[7] = compound: CC1=C(C=C(C=C1)NC(=O)C2=CC(=CC=C2)C(C)(C)C#N)NC3=CC4=C(C=C3)N=CN(C4=O)C
Summary of the method: as §1

[8] = compound: CC1=C(C=C(C=C1)NC(=O)C2=CC(=CC=C2)N(C)C)NC(=O)C3=CC=C(C=C3)O
Summary of the method: as §1

[9] = compound: CC1=CC=C(C=C1)SC2=C3C=C(SC3=CN=C2)C(=O)N
Summary of the method: as §1

[10] = compound: CC1=NC(=CC=C1)C2=C(N=C(N2)C(C)(C)C)C3=CC4=NC=CN=C4C=C3
Summary of the method: as §1

Nexturastat A = compound: CCCCN(Cc1ccc(C(=O)NO)cc1)C(=O)Nc1ccccc1 [Nexturastat A]
Summary of the method: as §1

vemurafenib = compound: CCCS(=O)(=O)Nc1ccc(F)c(C(=O)c2c[nH]c3ncc(-c4ccc(Cl)cc4)cc23)c1F [vemurafenib]
Summary of the method: as §1

[11] = compound: CCCS(=O)(=O)Nc1ccc(F)c(C(=O)c2c[nH]c3ncc(Cl)cc23)c1F
Summary of the method: as §1

[12] = compound: CCCc1cc(C)[nH]c(=O)c1CNC(=O)c1cc(-c2ccnc(N3CCN(C)CC3)c2)cc2c1cnn2C(C)C
Summary of the method: as §1

givinostat = compound: CCN(CC)Cc1ccc2cc(COC(=O)Nc3ccc(C(=O)NO)cc3)ccc2c1 [givinostat]
Summary of the method: as §1

barasertib = compound: CCN(CCCOc1ccc2c(Nc3cc(CC(=O)Nc4cccc(F)c4)[nH]n3)ncnc2c1)CCOP(=O)(O)O [barasertib]
Summary of the method: as §1

Sequence of UniProt Q9UI12 (Q9UI12 whole entry, looked up): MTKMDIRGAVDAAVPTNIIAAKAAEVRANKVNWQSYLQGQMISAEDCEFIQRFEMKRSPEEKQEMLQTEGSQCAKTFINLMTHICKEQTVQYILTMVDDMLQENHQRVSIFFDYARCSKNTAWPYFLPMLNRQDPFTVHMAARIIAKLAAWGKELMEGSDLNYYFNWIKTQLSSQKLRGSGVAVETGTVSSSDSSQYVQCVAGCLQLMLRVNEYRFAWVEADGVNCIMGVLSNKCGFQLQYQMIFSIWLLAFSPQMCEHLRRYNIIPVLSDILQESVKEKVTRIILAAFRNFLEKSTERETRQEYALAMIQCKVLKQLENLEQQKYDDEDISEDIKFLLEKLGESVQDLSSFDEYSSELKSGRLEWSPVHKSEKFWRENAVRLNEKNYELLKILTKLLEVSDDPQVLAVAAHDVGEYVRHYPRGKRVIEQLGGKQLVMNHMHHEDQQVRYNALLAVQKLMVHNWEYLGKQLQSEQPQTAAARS
Sequence of UniProt P15291 (P15291 whole entry, looked up): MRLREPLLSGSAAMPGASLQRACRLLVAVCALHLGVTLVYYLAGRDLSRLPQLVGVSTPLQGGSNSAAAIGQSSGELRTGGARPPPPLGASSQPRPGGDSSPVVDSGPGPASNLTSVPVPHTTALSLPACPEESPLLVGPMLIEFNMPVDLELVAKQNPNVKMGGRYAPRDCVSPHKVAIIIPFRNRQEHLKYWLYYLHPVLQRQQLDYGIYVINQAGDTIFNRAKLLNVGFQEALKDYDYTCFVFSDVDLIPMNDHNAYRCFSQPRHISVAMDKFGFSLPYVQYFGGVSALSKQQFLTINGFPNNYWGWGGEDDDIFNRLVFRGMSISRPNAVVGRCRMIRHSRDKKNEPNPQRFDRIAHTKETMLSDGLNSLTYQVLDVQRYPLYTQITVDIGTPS
Sequence of UniProt Q7L1Q6 (Q7L1Q6 whole entry, looked up): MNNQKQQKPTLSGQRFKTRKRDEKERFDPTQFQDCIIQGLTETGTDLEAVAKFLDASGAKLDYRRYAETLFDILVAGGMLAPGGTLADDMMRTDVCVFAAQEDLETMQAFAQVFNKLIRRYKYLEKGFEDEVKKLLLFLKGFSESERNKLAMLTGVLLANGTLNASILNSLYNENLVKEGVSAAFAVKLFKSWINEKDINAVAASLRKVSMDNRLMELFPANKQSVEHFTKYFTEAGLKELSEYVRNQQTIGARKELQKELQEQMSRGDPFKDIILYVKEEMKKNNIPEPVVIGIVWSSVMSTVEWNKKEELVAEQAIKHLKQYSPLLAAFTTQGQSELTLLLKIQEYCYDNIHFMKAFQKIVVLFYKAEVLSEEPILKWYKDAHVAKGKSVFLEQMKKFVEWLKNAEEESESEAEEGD
Sequence of UniProt Q15057 (Q15057 whole entry, looked up): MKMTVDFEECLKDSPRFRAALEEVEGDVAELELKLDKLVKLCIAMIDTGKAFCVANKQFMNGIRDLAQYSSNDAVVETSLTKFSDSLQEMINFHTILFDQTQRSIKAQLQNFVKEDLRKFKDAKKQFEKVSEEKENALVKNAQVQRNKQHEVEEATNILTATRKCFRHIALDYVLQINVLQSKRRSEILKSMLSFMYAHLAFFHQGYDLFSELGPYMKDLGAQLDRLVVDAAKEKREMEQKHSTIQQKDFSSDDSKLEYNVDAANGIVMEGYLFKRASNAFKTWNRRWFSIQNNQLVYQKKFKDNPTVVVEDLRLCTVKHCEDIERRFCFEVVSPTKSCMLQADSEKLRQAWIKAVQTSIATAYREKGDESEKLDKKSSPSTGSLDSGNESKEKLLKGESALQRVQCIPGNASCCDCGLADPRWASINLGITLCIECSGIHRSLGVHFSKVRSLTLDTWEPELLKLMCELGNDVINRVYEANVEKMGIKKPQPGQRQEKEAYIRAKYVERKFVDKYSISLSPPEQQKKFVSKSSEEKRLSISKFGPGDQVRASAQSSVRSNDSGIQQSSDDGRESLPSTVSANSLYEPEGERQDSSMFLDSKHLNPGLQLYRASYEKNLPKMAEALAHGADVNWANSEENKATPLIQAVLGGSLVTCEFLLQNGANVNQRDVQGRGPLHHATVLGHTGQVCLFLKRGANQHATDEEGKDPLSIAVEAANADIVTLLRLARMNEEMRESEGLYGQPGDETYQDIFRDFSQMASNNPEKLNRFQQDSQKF
Sequence of UniProt P33121 (P33121 whole entry, looked up): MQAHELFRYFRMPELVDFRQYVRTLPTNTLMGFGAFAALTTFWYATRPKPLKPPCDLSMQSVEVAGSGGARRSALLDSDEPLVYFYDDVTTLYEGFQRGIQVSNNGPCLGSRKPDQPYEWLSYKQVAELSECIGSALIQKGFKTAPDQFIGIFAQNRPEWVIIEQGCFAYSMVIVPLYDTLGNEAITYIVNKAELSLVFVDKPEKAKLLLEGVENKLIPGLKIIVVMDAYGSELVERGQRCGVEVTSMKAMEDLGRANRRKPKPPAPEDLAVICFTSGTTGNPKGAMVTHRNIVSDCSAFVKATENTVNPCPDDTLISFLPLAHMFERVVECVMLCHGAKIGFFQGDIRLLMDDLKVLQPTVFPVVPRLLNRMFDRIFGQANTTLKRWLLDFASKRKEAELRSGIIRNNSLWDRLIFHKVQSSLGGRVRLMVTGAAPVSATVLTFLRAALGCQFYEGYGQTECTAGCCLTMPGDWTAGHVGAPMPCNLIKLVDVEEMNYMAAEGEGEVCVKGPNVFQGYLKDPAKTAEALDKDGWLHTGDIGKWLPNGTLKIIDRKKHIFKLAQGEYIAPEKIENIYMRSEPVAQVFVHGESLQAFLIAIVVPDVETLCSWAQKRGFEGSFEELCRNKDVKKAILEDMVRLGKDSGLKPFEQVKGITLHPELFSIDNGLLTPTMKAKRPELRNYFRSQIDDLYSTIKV
Sequence of UniProt Q96CW1 (Q96CW1 whole entry, looked up): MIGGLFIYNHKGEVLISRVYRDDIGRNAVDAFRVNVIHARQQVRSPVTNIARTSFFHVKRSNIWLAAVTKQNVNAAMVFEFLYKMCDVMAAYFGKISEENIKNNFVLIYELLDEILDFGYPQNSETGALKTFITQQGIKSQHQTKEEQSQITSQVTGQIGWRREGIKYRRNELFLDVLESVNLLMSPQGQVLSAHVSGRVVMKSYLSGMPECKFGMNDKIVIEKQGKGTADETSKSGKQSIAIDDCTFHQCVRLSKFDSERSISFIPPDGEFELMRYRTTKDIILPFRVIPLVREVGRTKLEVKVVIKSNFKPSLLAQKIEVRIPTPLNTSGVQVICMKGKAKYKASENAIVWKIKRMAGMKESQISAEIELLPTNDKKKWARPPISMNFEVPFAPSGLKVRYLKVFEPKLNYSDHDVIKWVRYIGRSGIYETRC

| Target | log2 fold change (IRAK-1-4 Inhibitor I) | log2 fold change (ibrutinib) | log2 fold change [1] | log2 fold change (ralimetinib) | log2 fold change [2] | log2 fold change [3] | log2 fold change [4] | log2 fold change (pinometostat) | log2 fold change [5] | log2 fold change [6] | log2 fold change [7] | log2 fold change [8] | log2 fold change [9] | log2 fold change [10] | log2 fold change (Nexturastat A) | log2 fold change (vemurafenib) | log2 fold change [11] | log2 fold change [12] | log2 fold change (givinostat) | log2 fold change (barasertib) |
| --- | --- | --- | --- | --- | --- | --- | --- | --- | --- | --- | --- | --- | --- | --- | --- | --- | --- | --- | --- | --- |
| AP2M1 (UniProt Q96CW1) | -0.049 | 0.043 | -0.043 | 0.036 | 0.022 | 0.045 | 0.011 | 0.026 | 0.011 | 0.079 | 0.022 | -0.019 | -0.023 | 0.002 | 0.073 | -0.006 | 0.014 | -0.049 | 0.031 | -0.074 |
| B4GALT1 (UniProt P15291) | 0.034 | -0.057 | -0.019 | 0.094 | 0.094 | -0.294 (active) | 0.017 | -0.051 | 0.006 | -0.03 | -0.009 | -0.027 | 0.002 | -0.05 | -0.022 | 0.035 | 0.012 | -0.044 | -0.113 | -0.01 |
| BZW1 isoform 3 (UniProt Q7L1Q6) | -0.118 | -0.123 | 0.005 | 0.049 | -0.296 | -0.422 (active) | 0.007 | 0.123 | 0.006 | 0.068 | 0.064 | -0.014 | 0.036 | 0.038 | 0.016 | 0.107 | 0.126 | 0.105 | 0.084 | 0.06 |
| ACSL1 (UniProt P33121) | -0.004 | 0.017 | -0.037 | -0.018 | 0.01 | -0.243 (active) | -0.057 | 0.008 | 0.058 | 0.03 | 0.01 | 0.01 | 0.031 | 0.056 | -0.115 | -0.021 | 0.041 | -0.018 | -0.034 | -0.002 |
| ATP6V1H (UniProt Q9UI12) | -0.011 | -0.033 | -0.065 | 0.007 | -0.014 | -0.241 (active) | 0.043 | -0.002 | -0.006 | 0.028 | 0.028 | -0.016 | 0.045 | 0.014 | -0.008 | -0.004 | 0.077 | 0.022 | 0.03 | 0.018 |
| ACAP2 (UniProt Q15057) | -0.033 | -0.012 | -0.038 | 0 | -0.031 | -0.065 | 0.061 | 0.029 | -0.036 | 0.004 | -0.046 | 0 | -0.038 | 0.033 | 0 | 0.046 | 0.057 | -0.04 | 0.028 | 0 |
